The full list was thinned out, with hits kept by preference.
miR-122 inh: miR-122 suppressors via Renilla sensor increase, primary screen, cell-based, Huh7 psiCHECK-miR122, Renilla luciferase, single point | actives 0.14% (n = 340,000) | activation, % at 12.5 µM | 48 h | AID 623901, 2012;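 active means mean activation of 30% or more, with every replicate also reaching 30%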;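 further: 0% = median of neutral control wells and 100% = median of positive control wells; higher luciferase signal means stronger suppression of miR-122 activity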
* hit, by the source's call.

SMILES	miR-122 inh
C[C@H]1CN([C@@H](C)CO)C(=O)Cc2cc(NS(=O)(=O)c3ccc(F)cc3)ccc2O[C@H]1CN(C)Cc1ccc(C(=O)Nc2ccccc2N)cc1	-114
COCC#Cc1cnc2c(c1)C(=O)N([C@H](C)CO)C[C@@H](C)[C@H](CN(C)C(=O)C1CCOCC1)O2	4
C[C@@H]1CN([C@@H](C)CO)C(=O)c2cc(C#CC3CCCCC3)cnc2O[C@H]1CN(C)S(=O)(=O)c1cccc(F)c1	45*
C[C@@H]1CN([C@H](C)CO)S(=O)(=O)c2ccc(-c3ccc(C#N)cc3)cc2O[C@@H]1CN(C)C(=O)C1CC1	6
CCCCNc1cc(C)nc(NCc2ccccc2)n1	41*
C[C@@H]1CN([C@@H](C)CO)S(=O)(=O)c2ccc(C#Cc3ccccc3F)cc2O[C@@H]1CN(C)C(=O)Cc1ccncc1	57*
COC1=CC(=O)C=C(OC)C1=O	57*
COc1cccc(NC(=O)N(C)C[C@@H]2Oc3cc(-c4cccc(C(=O)N(C)C)c4)ccc3S(=O)(=O)N([C@@H](C)CO)C[C@H]2C)c1	-1
C/C=C/c1cnc2c(c1)C(=O)N([C@H](C)CO)C[C@H](C)[C@@H](CN(C)S(=O)(=O)c1cccs1)O2	-1
C[C@H]1CN([C@@H](C)CO)S(=O)(=O)c2ccc(Br)cc2O[C@@H]1CN(C)C(=O)CC1CC1	-11
C[C@H]1CN([C@@H](C)CO)C(=O)c2cc(-c3cccnc3)cnc2O[C@@H]1CN(C)C(=O)Nc1ccc(F)cc1	9
CC(C)CC#Cc1ccc2c(c1)O[C@H](CN(C)C(=O)NC1CCCC1)[C@@H](C)CN([C@@H](C)CO)S2(=O)=O	-30
CNC[C@H]1Oc2cc(-c3cccc(F)c3)ccc2S(=O)(=O)N([C@H](C)CO)C[C@@H]1C	4
CC(C)C#Cc1ccc2c(c1)O[C@H](CN(C)C(=O)c1ccccc1)[C@H](C)CN([C@H](C)CO)S2(=O)=O	12
C[C@@H]1CN([C@@H](C)CO)C(=O)c2cc(-c3cccc(C(=O)N(C)C)c3)cnc2O[C@@H]1CN(C)S(=O)(=O)c1ccc(F)cc1	2
C[C@@H]1CN([C@@H](C)CO)S(=O)(=O)c2ccc(C#Cc3ccncc3)cc2O[C@@H]1CN(C)C(=O)C1CCCCC1	19
C[C@H](O)C#Cc1ccc2c(c1)O[C@H](CN(C)C(=O)c1ccncc1)[C@@H](C)CN([C@@H](C)CO)S2(=O)=O	-2
C[C@H](CO)N1C[C@H](C)[C@@H](CN(C)C(=O)Nc2ccccc2)Oc2ccc(NC(=O)Cc3ccccc3)cc2CC1=O	0
CO[C@@H]1CN(C)C(=O)c2cc(NC(=O)Cc3ccccc3)ccc2OC[C@H](C)N(C)C[C@H]1C	0
C[C@H](CO)N1C[C@H](C)[C@H](CN(C)Cc2cncnc2)Oc2cc(C#C[C@@H](C)O)ccc2S1(=O)=O	3
CCC(=O)Nc1ccc2c(c1)OC[C@H](C)NC[C@@H](C)[C@H](OC)CN(C)C2=O	3
CCCNC(=O)N(C)C[C@@H]1Oc2ncc(C#CCC3CCCC3)cc2C(=O)N([C@H](C)CO)C[C@H]1C	1
CCn1c(Cl)c(C=O)s/c1=N\S(=O)(=O)c1ccccc1	72*
C[C@@H]1CN([C@H](C)CO)C(=O)c2cc(-c3cncnc3)cnc2O[C@H]1CN(C)Cc1ccncc1	2
Cn1c(-c2ccc(N)cc2)nc2ccccc21	36*
SMILES	miR-122 inh
COc1ccc(NC(=O)N(C)C[C@@H]2Oc3ncc(C4=CCCC4)cc3C(=O)N([C@@H](C)CO)C[C@@H]2C)cc1	2
COc1ccccc1-c1ccc2c(c1)O[C@@H](CN(C)S(=O)(=O)c1ccccc1)[C@H](C)CN([C@H](C)CO)S2(=O)=O	-9
COc1cccc(C#Cc2ccc3c(c2)O[C@@H](CN(C)S(=O)(=O)c2ccccc2F)[C@@H](C)CN([C@H](C)CO)S3(=O)=O)c1	-1
CCC(=O)N(C)C[C@H]1Oc2ncc(-c3cccc(OC)c3)cc2C(=O)N([C@@H](C)CO)C[C@H]1C	-4
CCCNC(=O)N(C)C[C@@H]1Oc2cc(C#Cc3cccc(F)c3)ccc2S(=O)(=O)N([C@@H](C)CO)C[C@@H]1C	-4
CCC(=O)Nc1ccc2c(c1)OC[C@@H](C)NC[C@H](C)[C@H](OC)CN(C)C2=O	-1
O=C(Nc1nc2ccc(S(=O)(=O)N3CCCC3)cc2s1)C1CCCCC1	-130
COc1cccc(NC(=O)N(C)C[C@H]2Oc3cc(C#Cc4ccccc4)ccc3S(=O)(=O)N([C@H](C)CO)C[C@@H]2C)c1	-19
CC(=O)N(C)C[C@@H]1Oc2cc(/C=C/c3ccccc3)ccc2S(=O)(=O)N([C@H](C)CO)C[C@H]1C	-8
C[C@@H]1CN([C@H](C)CO)C(=O)c2cc(C#CC3(O)CCCC3)cnc2O[C@@H]1CN(C)C(=O)C1CCCCC1	-2
CCCNC(=O)N(C)C[C@H]1Oc2ncc(C#C[C@H](C)O)cc2C(=O)N([C@H](C)CO)C[C@H]1C	3
C[C@@H]1CN([C@@H](C)CO)S(=O)(=O)c2ccc(-c3ccncc3)cc2O[C@H]1CN(C)Cc1ccccn1	1
CCCC(=O)Nc1ccc2c(c1)OC[C@@H](C)N(C)C[C@H](C)[C@@H](OC)CN(C)C2=O	-3
C[C@@H]1CN([C@H](C)CO)S(=O)(=O)c2ccc(C#Cc3ccccc3)cc2O[C@@H]1CN(C)S(=O)(=O)c1ccccc1F	-35
C[C@@H]1CN([C@H](C)CO)S(=O)(=O)c2ccc(Br)cc2O[C@H]1CN(C)C(=O)c1ccc2c(c1)OCO2	-1
CC(=O)N(C)C[C@H]1Oc2cc(C#C[C@@H](C)O)ccc2S(=O)(=O)N([C@@H](C)CO)C[C@H]1C	1
C[C@H](CO)N1C[C@H](C)[C@@H](CN(C)Cc2cncnc2)Oc2ncc(C#CC3(O)CCCC3)cc2C1=O	-1
COc1cc(/C=C2/CCC/C(=C\c3cc(O)c(OC)c(Cl)c3)C2=O)cc(Cl)c1O	-113
C[C@@H]1CN([C@@H](C)CO)C(=O)c2cc(N(C)C)ccc2O[C@@H]1CN(C)C(=O)Nc1ccc(F)cc1	-103
C[C@@H]1CN([C@@H](C)CO)C(=O)c2cc(-c3cccc(F)c3)cnc2O[C@H]1CN(C)S(C)(=O)=O	-3
COCC(=O)N(C)C[C@@H]1Oc2ncc(C#Cc3ccccc3OC)cc2C(=O)N([C@H](C)CO)C[C@@H]1C	4
CCCNC(=O)N(C)C[C@H]1Oc2cc(C#Cc3cccc(F)c3)ccc2S(=O)(=O)N([C@H](C)CO)C[C@H]1C	3
O=C(N[C@H]1CC[C@H](CCn2cc(C3(O)CCCC3)nn2)O[C@H]1CO)c1ccccc1F	42*
C[C@H](CO)N1C[C@H](C)[C@@H](CN(C)Cc2cccnc2)Oc2ncc(-c3ccc(F)cc3)cc2C1=O	0
COc1ccc(-c2oc3ncn(CCN4CCOCC4)c(=N)c3c2-c2ccc(OC)cc2)cc1	42*
COc1cccc(-c2ccc3c(c2)O[C@H](CN(C)C(=O)C2CCOCC2)[C@H](C)CN([C@@H](C)CO)S3(=O)=O)c1	39*
COc1ccc(S(=O)(=O)Nc2cc(C)cc(C)n2)c2ccccc12	31*
COc1ccccc1S(=O)(=O)N(C)C[C@H]1Oc2ncc(-c3ccc(C)cc3)cc2C(=O)N([C@H](C)CO)C[C@H]1C	1

Compound activity from PubChem.
